For 40 compounds, outcome results are on record in PubChem BioAssay (Tox21).

Inconclusive results are not listed. Calls of active or inactive are those of the source. Calls come from the whole dose curve.

The target of this assay is Peroxisome proliferator-activated receptor gamma (Homo sapiens) (UniProt P37231). The assay is described as follows: qHTS assay to identify small molecule antagonists of the peroxisome proliferator-activated receptor gamma (PPARg) signaling pathway (AID 743191). Note: nearly all actives have a fitted effect of over 30% in size. Particulars: HEK293H PPARg-UAS-bla, beta-lactamase ratio, antagonist, 17 h; series mostly up to 62.6 µM. The text has this: U.S. Tox21 Program National Center for Advancing Translational Sciences [NCATS] NIH Chemical Genomics Center [NCGC] U.S. Environmental Protection Agency [EPA] National Institutes of Environmental Health Sciences [NIEHS] National Toxicology Program [NTP] U.S. Food and Drug Administration [FDA] Tox21 Assay Overview: The peroxisome proliferator-activated receptors (PPARs) are lipid-activated transcription factors of the nuclear receptor superfamily with three distinct subtypes namely PPAR alpha, PPAR delta (also called PPAR beta) and PPAR gamma (PPARg). All these subtypes heterodimerize with Retinoid X receptor (RXR) and these heterodimers regulate transcription of various genes. PPAR-gamma receptor (glitazone receptor) is involved in the regulation of glucose and lipid metabolism. To identify the compounds that inhibit PPAR-gamma signaling, GeneBLAzer PPAR gamma UAS-bla HEK293H cell line (Invitrogen, Carlsbad, CA, USA) containing a beta-lactamase reporter gene under control of an Upstream Activator Sequence (UAS) was used to screen the Tox21 compound library.
Peroxisome proliferator-activated receptor gamma (Homo sapiens), sequence (P37231 whole entry, looked up): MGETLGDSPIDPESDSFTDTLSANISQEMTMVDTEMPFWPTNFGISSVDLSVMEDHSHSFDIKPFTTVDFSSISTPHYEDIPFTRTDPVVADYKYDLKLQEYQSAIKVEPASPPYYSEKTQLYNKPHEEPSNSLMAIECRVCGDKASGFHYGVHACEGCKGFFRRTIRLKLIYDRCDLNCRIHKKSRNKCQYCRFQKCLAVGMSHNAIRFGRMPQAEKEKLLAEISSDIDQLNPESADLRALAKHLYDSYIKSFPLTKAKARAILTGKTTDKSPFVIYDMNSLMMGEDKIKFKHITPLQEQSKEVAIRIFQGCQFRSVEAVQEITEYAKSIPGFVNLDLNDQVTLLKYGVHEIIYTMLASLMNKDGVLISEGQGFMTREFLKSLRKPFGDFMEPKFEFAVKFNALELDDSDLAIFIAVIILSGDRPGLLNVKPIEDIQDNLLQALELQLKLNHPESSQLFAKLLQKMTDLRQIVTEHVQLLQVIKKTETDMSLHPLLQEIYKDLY
Tox21 Assay Protocol Summary: PPARg-bla cells were dispensed at 3000 cells/6uL/well in 1536-well black wall/clear bottom plates using a Multidrop Combi (Thermo Fisher Scientific, Waltham, MA) dispenser. After the assay plates were incubated at 37C and 5% CO2 for 5 h, 23 nL of compounds dissolved in DMSO, positive controls or DMSO only was transferred to the assay plate by a Pintool station (Kalypsys, San Diego, CA). The assay plates were incubated at 37C for 17 h. After 1 uL of LiveBLAzerTM B/G FRET substrate was added using a Bioraptr Flying Reagent Dispenser (FRD) workstation (Beckman Coulter, Indianapolis, IN, USA), the plates were incubated at room temperature for 1 h, and fluorescence intensity was measured by an Envision plate reader (PerkinElmer, Shelton, CT).
`Cc1ccc(N(C)C)cc1`: the result was inactive.

In the case of `O=C(O)c1cc(=O)c2c(OCC(O)COc3cccc4oc(C(=O)O)cc(=O)c34)cccc2o1`, the result was inactive. For the compound `C#CCN(C)Cc1ccccc1`, the outcome was inactive. For the compound `O=c1[nH]c(=O)n([C@H]2C[C@H](O)[C@@H](CO)O2)cc1Br`, the result was inactive.

On to `C[Si](O[Si](C)(C)C)O[Si](C)(C)C`, for which the outcome was inactive. For the compound `CSCCC=O`, the outcome was inactive. On to `CC(=O)OCC(=O)[C@@]12N=C(C)O[C@@H]1C[C@H]1[C@@H]3CCC4=CC(=O)C=C[C@]4(C)[C@H]3[C@@H](O)C[C@@]12C`, for which the result was inactive.

As for `CCCCCCOCCO`, the outcome was inactive.

Consider `CCCCCOC(C)=O`, for which the outcome was inactive. For the compound `CC[C@H](C)C(=O)O[C@H]1C[C@@H](C)C=C2C=C[C@H](C)[C@H](CC[C@@H]3C[C@@H](O)CC(=O)O3)[C@H]21`, the outcome was inactive. In the case of `CCCCCCCCCCCCc1ccccc1`, the outcome was inactive. To `Cc1cccnc1` belongs “inactive”. In the case of `O=c1[nH]c(=O)n([C@H]2CCCO2)cc1F`, the result was inactive. To `CC(C)(N)CO` belongs “inactive”; to `FC(F)(F)c1ccc(Cl)c(Cl)c1`, “inactive”; to `O=C(O)CCCC[C@@H]1SC[C@@H]2NC(=O)N[C@@H]21`, “inactive”. `O=C=NCCCCCCN=C=O`: the outcome was inactive.

For the compound `C#C[C@]1(O)CC[C@H]2[C@@H]3CCC4=CC(=O)CC[C@@H]4[C@H]3CC[C@@]21C`, the result was inactive.

With `CC(=O)Nc1ccccc1`, the outcome was inactive. To `O=C(OCCOCCOC(=O)c1ccccc1)c1ccccc1` belongs “inactive”; to `O=C(O)[C@H](O)[C@@H](O)[C@H](O)[C@H](O)CO`, “inactive”. To `Cc1cccc(O)c1` belongs “inactive”; to `c1ccc(OCCOc2ccccc2)cc1`, “inactive”. To `O=S1(=O)CC=CC1` belongs “inactive”. Consider `CC1CCC2CC1C2(C)C` (stereo not given), for which the result was inactive. To `CC1CCC(C(C)C)C(O)C1` (stereo not given) belongs “inactive”; to `c1ccc2scnc2c1`, “inactive”; to `CCN(CC)CCCC(C)Nc1ccnc2cc(Cl)ccc12` (stereo not given), “inactive”. To `O=c1[nH]nnc2ccccc12` belongs “inactive”; to `C=CCNC(N)=S`, “inactive”; to `CCC(O)OCCCOC` (stereo not given), “inactive”. To `CCCCCCCCCCCCCCO` belongs “inactive”; to `O=C(O)c1ccc(C(=O)O)cc1`, “inactive”; to `CCCCCCCC(=O)OC`, “inactive”. Turning to `Cc1occc(=O)c1O`, the outcome was inactive.

Consider `O=C1CCC(N2C(=O)c3ccccc3C2=O)C(=O)N1` (stereo not given), for which the outcome was inactive. With `Fc1ccc(Br)cc1`, the result was inactive. Regarding `CCCCCCCCCC`, the result was inactive. For `O=C(O)CC(C(=O)O)C(CC(=O)O)C(=O)O` (stereo not given), the outcome was inactive. To `CN(C)CCOCCN(C)C` belongs “inactive”.
